Experimental data from the supplement of paper PMC10849652.
Targets with a hit are over-represented here; the source holds about 8,800 in all. About 0.5% of all pairs of compound and target were hits.

Tests used:
Test in all cases: log2 fold change, soluble protein after heating vs DMSO (PISA); higher = thermal stabilisation; K562 lysate, 10 uM; active = over 0.2 and 3.5 SD of the protein, either way, in both replicates (recomputed)
alvocidib = compound: CN1CC[C@H](c2c(O)cc(O)c3c(=O)cc(-c4ccccc4Cl)oc23)[C@H](O)C1 [alvocidib]
In short: (§1)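 Values give the log-two fold change in thermal stability against solvent controls, from duplicates. Crude K562 extract at 1 mg/mL protein, made by dounce homogenisation in PBS pH 7.4 with 1 mM MgCl2, was treated with 10 μM compound for 30 min. After 3 min heating across 48°C-58°C, aliquots were pooled, adjusted to 0.5% NP-40 at 4°C and centrifuged at 21,000xg for 90 min. The supernatant was measured by TMTpro 16plex LC-MS/MS with channel sums equalised.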

[1] = compound: CNC(=O)C1=CC=CC=C1NC2=NC(=NC=C2Cl)NC3=C(C=C(C=C3)N4CCOCC4)OC
In short: as §1

defactinib = compound: CNC(=O)c1ccc(Nc2ncc(C(F)(F)F)c(NCc3nccnc3N(C)S(C)(=O)=O)n2)cc1 [defactinib]
In short: as §1

[2] = compound: CNc1nc(-c2ccc3c(N)n[nH]c3c2)cc(N2C[C@@H](C(=O)NC3CCCCC3)CC[C@H]2C)n1
In short: as §1

encorafenib = compound: COC(=O)N[C@@H](C)CNc1nccc(-c2cn(C(C)C)nc2-c2cc(Cl)cc(NS(C)(=O)=O)c2F)n1 [encorafenib]
In short: as §1

[3] = compound: COC(=O)[C@H](CCSC)NC(=O)C1=C(C=C(C=C1)NC[C@H](CS)N)C2=CC=CC=C2
In short: as §1

[4] = compound: COc1cc2nc(-c3cc(F)ccc3O)nc(N[C@@H]3CNC[C@H]3C(C)(C)O)c2cc1OC
In short: as §1

lapatinib = compound: CS(=O)(=O)CCNCc1ccc(-c2ccc3ncnc(Nc4ccc(OCc5cccc(F)c5)c(Cl)c4)c3c2)o1 [lapatinib]
In short: as §1

pictilisib = compound: CS(=O)(=O)N1CCN(Cc2cc3nc(-c4cccc5[nH]ncc45)nc(N4CCOCC4)c3s2)CC1 [pictilisib]
In short: as §1

crizotinib = compound: C[C@@H](Oc1cc(-c2cnn(C3CCNCC3)c2)cnc1N)c1c(Cl)ccc(F)c1Cl [crizotinib]
In short: as §1

[5] = compound: C[C@H](C1=CC=C(C=C1)C(=O)NC2=C3C=CNC3=NC=C2)N
In short: as §1

duvelisib = compound: C[C@H](Nc1ncnc2nc[nH]c12)c1cc2cccc(Cl)c2c(=O)n1-c1ccccc1 [duvelisib]
In short: as §1

gandotinib = compound: Cc1cc(Nc2cc(CN3CCOCC3)c3nc(C)c(Cc4ccc(Cl)cc4F)n3n2)n[nH]1 [gandotinib]
In short: as §1

tozasertib = compound: Cc1cc(Nc2cc(N3CCN(C)CC3)nc(Sc3ccc(NC(=O)C4CC4)cc3)n2)n[nH]1 [tozasertib]
In short: as §1

doramapimod = compound: Cc1ccc(-n2nc(C(C)(C)C)cc2NC(=O)Nc2ccc(OCCN3CCOCC3)c3ccccc23)cc1 [doramapimod]
In short: as §1

bafetinib = compound: Cc1ccc(NC(=O)c2ccc(CN3CC[C@H](N(C)C)C3)c(C(F)(F)F)c2)cc1Nc1nccc(-c2cncnc2)n1 [bafetinib]
In short: as §1

[6] = compound: Cc1cccc(CC(=O)N2CCc3c2ccc(-c2cn(C)c4ncnc(N)c24)c3F)n1
In short: as §1

Tubastatin A = compound: CN1CCc2c(c3ccccc3n2Cc2ccc(C(=O)NO)cc2)C1 [Tubastatin A]
In short: as §1

alisertib = compound: COc1cc(Nc2ncc3c(n2)-c2ccc(Cl)cc2C(c2c(F)cccc2OC)=NC3)ccc1C(=O)O [alisertib]
In short: as §1

gefitinib = compound: COc1cc2ncnc(Nc3ccc(F)c(Cl)c3)c2cc1OCCCN1CCOCC1 [gefitinib]
In short: as §1

Measured: log2 fold change

POLR2M (UniProt Q6EEV4)
Sequence of UniProt Q6EEV4 (Q6EEV4 whole entry, looked up): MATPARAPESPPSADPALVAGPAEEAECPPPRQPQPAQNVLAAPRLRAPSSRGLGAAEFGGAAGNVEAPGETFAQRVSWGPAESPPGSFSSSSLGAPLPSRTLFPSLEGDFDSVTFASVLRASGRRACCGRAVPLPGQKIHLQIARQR
inactive: alvocidib 0.085 | [1] 0.075 | defactinib 0.125 | [2] 0.108 | encorafenib -0.001 | [3] -0.081 | [4] 0.038 | lapatinib 0.047 | pictilisib -0.07 | crizotinib -0.064 | [5] 0.026 | duvelisib -0.049 | gandotinib -0.154 | tozasertib 0.055 | doramapimod -0.041 | bafetinib -0.116 | [6] 0.046

PREP (UniProt H0Y5Y0)
inactive: alvocidib 0.082 | [4] 0.03 | lapatinib -0.029 | [5] -0.304 | gandotinib 0.113 | [6] -0.153

PRIMPOL (UniProt Q96LW4)
Sequence of UniProt Q96LW4 (Q96LW4 whole entry, looked up): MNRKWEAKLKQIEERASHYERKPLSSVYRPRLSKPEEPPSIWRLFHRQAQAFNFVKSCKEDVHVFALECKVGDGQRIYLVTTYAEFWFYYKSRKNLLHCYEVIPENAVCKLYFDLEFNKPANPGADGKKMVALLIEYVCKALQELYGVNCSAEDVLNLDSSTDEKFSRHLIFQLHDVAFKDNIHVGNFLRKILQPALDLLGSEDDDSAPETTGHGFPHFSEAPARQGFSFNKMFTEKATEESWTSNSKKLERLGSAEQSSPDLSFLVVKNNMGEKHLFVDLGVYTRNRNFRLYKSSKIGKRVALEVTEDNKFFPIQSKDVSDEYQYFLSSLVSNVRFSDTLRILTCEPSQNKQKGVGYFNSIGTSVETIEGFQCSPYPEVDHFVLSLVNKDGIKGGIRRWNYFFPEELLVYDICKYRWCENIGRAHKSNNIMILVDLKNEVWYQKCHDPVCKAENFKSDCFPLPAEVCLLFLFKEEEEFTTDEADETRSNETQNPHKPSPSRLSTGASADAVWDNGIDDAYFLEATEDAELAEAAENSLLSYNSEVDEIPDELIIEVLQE
inactive: Tubastatin A -0.159 | [1] 0.036 | defactinib 0.076 | [2] 0.071 | encorafenib 0.055 | [3] -0.37 | alisertib -0.113 | gefitinib 0.045 | pictilisib 0.02 | crizotinib -0.097 | duvelisib 0.003 | tozasertib -0.031 | doramapimod 0.014 | bafetinib -0.225

PFN1 (UniProt I3L3D5)
active: [5] 0.524
inactive: alvocidib 0.045 | Tubastatin A -0.01 | encorafenib 0.157 | [3] 0.058 | alisertib 0.028 | [4] -0.195 | gefitinib 0.062 | lapatinib 0.066 | pictilisib -0.062 | gandotinib -0.15 | tozasertib -0.051 | bafetinib -0.19 | [6] 0.015

PPP2R5C isoform 2 (UniProt Q13362)
Sequence of UniProt Q13362 (Q13362 whole entry, looked up): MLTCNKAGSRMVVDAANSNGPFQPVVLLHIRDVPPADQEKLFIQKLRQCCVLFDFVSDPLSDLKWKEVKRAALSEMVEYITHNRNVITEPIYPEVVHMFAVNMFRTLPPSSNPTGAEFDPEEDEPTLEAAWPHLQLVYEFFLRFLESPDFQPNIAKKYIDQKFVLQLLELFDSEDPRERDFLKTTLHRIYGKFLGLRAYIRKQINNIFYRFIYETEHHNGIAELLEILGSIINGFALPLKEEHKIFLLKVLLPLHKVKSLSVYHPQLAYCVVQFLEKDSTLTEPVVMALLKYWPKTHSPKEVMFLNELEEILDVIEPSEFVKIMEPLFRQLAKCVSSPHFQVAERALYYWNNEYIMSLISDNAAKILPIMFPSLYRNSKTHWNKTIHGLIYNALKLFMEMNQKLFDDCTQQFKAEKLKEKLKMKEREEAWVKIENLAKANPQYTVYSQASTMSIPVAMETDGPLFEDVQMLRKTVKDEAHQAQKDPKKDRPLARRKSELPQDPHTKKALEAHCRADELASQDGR
inactive: alvocidib -0.004 | Tubastatin A 0.044 | [1] -0.028 | defactinib -0.024 | [2] 0.001 | alisertib 0.058 | gefitinib -0.062 | pictilisib 0.151 | crizotinib 0.234 | [5] -0.021 | duvelisib -0.064 | gandotinib 0.026 | doramapimod -0.043 | bafetinib 0.103 | [6] -0.005

PRR4 (UniProt Q16378)
Sequence of UniProt Q16378 (Q16378 whole entry, looked up): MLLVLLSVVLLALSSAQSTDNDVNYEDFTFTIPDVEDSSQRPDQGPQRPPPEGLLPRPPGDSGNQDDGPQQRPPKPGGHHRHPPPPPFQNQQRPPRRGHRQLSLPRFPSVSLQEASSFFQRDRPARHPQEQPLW
inactive: alvocidib -0.033 | Tubastatin A 0.181 | [1] 0.215 | defactinib 0.08 | encorafenib -0.396 | [3] 0.126 | alisertib 0.075 | [4] -0.011 | gefitinib 0.026 | lapatinib 0.047 | [5] 0.291 | gandotinib -0.34 | tozasertib 0.412 | [6] 0.252

PPP1R14C (UniProt Q8TAE6)
Sequence of UniProt Q8TAE6 (Q8TAE6 whole entry, looked up): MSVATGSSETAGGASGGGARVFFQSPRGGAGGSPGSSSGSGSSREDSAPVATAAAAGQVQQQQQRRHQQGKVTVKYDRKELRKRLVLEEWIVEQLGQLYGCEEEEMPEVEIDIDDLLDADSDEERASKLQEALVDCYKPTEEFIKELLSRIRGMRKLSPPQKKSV
active: gandotinib 0.358
inactive: alvocidib -0.045 | Tubastatin A -0.033 | defactinib -0.002 | [2] -0.14 | encorafenib 0.064 | [3] 0.014 | alisertib -0.044 | [4] -0.04 | gefitinib 0.032 | lapatinib -0.044 | pictilisib -0.025 | [5] -0.022 | duvelisib 0.121 | tozasertib 0.08 | bafetinib 0.041 | [6] 0.336

PPIC (UniProt P45877)
Sequence of UniProt P45877 (P45877 whole entry, looked up): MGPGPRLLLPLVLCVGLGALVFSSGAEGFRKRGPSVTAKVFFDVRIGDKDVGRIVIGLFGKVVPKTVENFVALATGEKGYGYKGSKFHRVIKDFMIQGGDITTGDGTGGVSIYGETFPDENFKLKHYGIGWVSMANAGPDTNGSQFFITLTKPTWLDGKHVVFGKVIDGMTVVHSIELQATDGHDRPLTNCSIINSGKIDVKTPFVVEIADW
inactive: alvocidib -0.031 | Tubastatin A 0.089 | [1] 0.024 | defactinib 0.077 | [2] -0.052 | alisertib 0.004 | gefitinib 0.103 | pictilisib -0.003 | crizotinib -0.131 | [5] -0.078 | duvelisib -0.095 | gandotinib -0.042 | doramapimod 0.086 | bafetinib -0.061 | [6] 0.079

PYGO2 (UniProt Q9BRQ0)
Sequence of UniProt Q9BRQ0 (Q9BRQ0 whole entry, looked up): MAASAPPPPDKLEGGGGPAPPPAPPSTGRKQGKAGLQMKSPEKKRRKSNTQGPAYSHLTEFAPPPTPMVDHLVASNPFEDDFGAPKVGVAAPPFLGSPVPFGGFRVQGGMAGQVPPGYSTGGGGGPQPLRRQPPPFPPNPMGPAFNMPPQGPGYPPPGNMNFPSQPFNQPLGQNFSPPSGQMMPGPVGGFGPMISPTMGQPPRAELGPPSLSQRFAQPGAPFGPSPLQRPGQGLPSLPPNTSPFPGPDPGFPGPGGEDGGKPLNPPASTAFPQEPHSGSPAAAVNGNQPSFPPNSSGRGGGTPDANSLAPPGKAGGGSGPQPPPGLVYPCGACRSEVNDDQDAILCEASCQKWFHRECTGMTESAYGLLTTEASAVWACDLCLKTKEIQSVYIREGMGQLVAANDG
inactive: alvocidib 0.01 | Tubastatin A -0.019 | [1] 0.032 | [2] 0.131 | encorafenib -0.031 | [3] -0.121 | alisertib -0.011 | gefitinib -0.026 | pictilisib -0.038 | crizotinib 0.067 | [5] 0.014 | duvelisib -0.046 | gandotinib 0.078 | tozasertib -0.076 | doramapimod 0.032 | bafetinib -0.046 | [6] -0.022

PDIA4, A0A499FI48
active: [5] 1.32
inactive: alvocidib 0.336 | [2] -0.003 | crizotinib -0.063 | duvelisib -0.101 | gandotinib -0.18 | doramapimod -0.039 | [6] -0.154

PECR (UniProt Q9BY49)
inactive: encorafenib 0.101 | [3] -0.184 | tozasertib -0.053

PPT2, A0A140T9Y1
inactive: alisertib -0.144 | gefitinib 0.006

PRRG1 (UniProt O14668)
inactive: Tubastatin A -0.032

PPME1 (UniProt Q9Y570)
inactive: [1] 0.125 | [2] -0.065 | encorafenib -0.029 | [3] -0.059 | [4] 0.014 | lapatinib 0.002 | pictilisib 0.038 | duvelisib -0.017 | tozasertib 0.072 | bafetinib -0.081

PTMA isoform 2 (UniProt P06454)
inactive: pictilisib -0.053 | bafetinib -0.02

PFN3 (UniProt P60673)
Sequence of UniProt P60673 (P60673 whole entry, looked up): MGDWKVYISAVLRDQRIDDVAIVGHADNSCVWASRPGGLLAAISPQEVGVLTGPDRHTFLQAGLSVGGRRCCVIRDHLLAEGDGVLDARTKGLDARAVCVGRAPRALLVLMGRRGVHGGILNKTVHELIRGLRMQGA
inactive: alvocidib -0.182 | defactinib -0.109 | encorafenib 0.125 | [3] -0.28 | alisertib -0.047 | [4] 0.154 | gefitinib 0.075 | lapatinib -0.199 | crizotinib -0.046 | [5] -0.458 | gandotinib 0.119 | tozasertib 0.155 | doramapimod 0.083 | [6] 0.193

NA (UniProt Q4G0T1)
Sequence of UniProt Q4G0T1 (Q4G0T1 whole entry, looked up): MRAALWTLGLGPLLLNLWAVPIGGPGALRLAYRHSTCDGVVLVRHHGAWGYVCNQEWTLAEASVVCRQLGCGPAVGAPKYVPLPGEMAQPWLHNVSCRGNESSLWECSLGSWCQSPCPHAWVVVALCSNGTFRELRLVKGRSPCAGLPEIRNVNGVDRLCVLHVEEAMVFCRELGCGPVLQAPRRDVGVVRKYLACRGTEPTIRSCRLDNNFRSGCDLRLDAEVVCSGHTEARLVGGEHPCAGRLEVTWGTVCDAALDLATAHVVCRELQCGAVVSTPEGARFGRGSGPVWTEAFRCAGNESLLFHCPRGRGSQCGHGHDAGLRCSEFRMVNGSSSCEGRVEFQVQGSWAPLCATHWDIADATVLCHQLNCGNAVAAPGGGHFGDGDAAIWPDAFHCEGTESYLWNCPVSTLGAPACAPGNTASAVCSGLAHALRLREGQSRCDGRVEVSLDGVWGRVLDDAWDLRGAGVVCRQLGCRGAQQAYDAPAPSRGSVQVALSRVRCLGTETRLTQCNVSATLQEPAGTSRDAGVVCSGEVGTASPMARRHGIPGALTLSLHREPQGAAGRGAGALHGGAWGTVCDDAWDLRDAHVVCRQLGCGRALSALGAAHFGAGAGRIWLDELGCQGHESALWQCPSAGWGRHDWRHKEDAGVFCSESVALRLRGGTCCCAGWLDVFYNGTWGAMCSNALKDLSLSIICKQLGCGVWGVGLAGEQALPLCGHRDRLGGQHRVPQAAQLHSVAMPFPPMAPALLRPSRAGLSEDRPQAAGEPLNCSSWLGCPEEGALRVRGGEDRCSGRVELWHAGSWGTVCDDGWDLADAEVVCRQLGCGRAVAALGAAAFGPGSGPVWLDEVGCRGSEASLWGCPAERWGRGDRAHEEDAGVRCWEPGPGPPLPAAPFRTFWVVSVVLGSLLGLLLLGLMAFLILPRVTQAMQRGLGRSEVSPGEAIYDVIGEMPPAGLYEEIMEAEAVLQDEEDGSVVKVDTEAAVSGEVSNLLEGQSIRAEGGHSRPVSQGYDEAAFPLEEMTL
inactive: alvocidib -0.132 | Tubastatin A -0.272 | [1] -0.115 | [2] -0.062 | crizotinib 0.023 | [5] -0.044 | duvelisib 0.035 | gandotinib -0.015 | doramapimod 0.042 | [6] 0.034

PNPLA4 (UniProt P41247)
active: doramapimod 0.825
inactive: alvocidib 0.074 | Tubastatin A 0.147 | defactinib -0.148 | [2] -0.17 | encorafenib -0.076 | [3] 0.125 | crizotinib -0.098 | [5] 0.121 | duvelisib 0.021 | gandotinib -0.019 | tozasertib -0.011 | [6] -0.138

PRG4 (UniProt Q92954)
inactive: Tubastatin A 0.103 | [2] 0.204 | alisertib -0.045 | [4] 0.093 | gefitinib -0.076 | lapatinib -0.097 | pictilisib -0.408 | crizotinib -0.118 | duvelisib 0.042 | gandotinib 0.051 | doramapimod 0.201 | bafetinib -0.238 | [6] 0.278
active: alvocidib -0.826 | [5] -1.36

PCBP2 (UniProt F8W0G4)
inactive: Tubastatin A -0.009 | [1] 0.01 | defactinib 0.044 | [2] 0.033 | encorafenib 0.125 | [3] -0.006 | alisertib 0.192 | gefitinib 0.028 | pictilisib 0.087 | duvelisib 0.358 | tozasertib -0.069 | bafetinib -0.223

PPP1R12B isoform 6 (UniProt O60237)
Sequence of UniProt O60237 (O60237 whole entry, looked up): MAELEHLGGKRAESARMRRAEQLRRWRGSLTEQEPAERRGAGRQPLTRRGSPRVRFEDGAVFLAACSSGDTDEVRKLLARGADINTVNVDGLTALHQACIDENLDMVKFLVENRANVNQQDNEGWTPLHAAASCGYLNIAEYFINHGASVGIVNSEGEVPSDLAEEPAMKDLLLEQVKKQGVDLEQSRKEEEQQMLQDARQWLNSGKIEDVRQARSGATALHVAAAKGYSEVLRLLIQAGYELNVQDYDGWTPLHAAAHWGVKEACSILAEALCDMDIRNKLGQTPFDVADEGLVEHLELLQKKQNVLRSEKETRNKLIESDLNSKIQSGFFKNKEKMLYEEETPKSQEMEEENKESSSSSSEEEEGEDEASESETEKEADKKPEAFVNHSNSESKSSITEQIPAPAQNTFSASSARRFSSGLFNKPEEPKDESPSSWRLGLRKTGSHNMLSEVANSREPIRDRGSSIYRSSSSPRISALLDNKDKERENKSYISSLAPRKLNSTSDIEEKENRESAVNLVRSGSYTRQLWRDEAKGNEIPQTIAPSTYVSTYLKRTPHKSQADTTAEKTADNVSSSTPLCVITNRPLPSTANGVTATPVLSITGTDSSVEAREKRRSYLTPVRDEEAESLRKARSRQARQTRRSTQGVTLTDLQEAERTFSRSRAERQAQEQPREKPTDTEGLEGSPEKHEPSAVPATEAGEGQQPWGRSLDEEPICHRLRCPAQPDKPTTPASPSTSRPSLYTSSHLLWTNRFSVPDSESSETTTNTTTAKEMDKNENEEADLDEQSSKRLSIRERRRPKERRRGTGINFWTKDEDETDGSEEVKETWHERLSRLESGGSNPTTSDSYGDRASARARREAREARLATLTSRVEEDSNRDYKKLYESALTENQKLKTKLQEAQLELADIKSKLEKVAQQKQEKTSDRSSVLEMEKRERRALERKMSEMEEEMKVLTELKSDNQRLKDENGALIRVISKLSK
inactive: Tubastatin A 0.081 | [1] 0.006 | defactinib -0.046 | [2] 0.016 | encorafenib -0.011 | [3] 0.145 | [4] 0.072 | lapatinib -0.079 | pictilisib 0.017 | crizotinib -0.347 | duvelisib 0.036 | tozasertib -0.015 | doramapimod 0.047 | bafetinib 0.05

PHF14 (UniProt O94880)
inactive: Tubastatin A 0.01 | defactinib -0.012 | [2] 0.02 | encorafenib -0.014 | [3] 0.1 | alisertib 0.044 | [4] -0.069 | gefitinib -0.042 | lapatinib 0.199 | pictilisib -0.049 | duvelisib 0.024 | tozasertib -0.117 | bafetinib -0.013

PLXND1 (UniProt Q9Y4D7)
inactive: Tubastatin A 0.111 | [1] 0.015 | [2] -0.123 | alisertib 0.046 | gefitinib 0.313 | pictilisib 0.018 | crizotinib 0.067 | duvelisib -0.031 | doramapimod 0.171
active: bafetinib -0.461

PIAS2 (UniProt O75928)
Sequence of UniProt O75928 (O75928 whole entry, looked up): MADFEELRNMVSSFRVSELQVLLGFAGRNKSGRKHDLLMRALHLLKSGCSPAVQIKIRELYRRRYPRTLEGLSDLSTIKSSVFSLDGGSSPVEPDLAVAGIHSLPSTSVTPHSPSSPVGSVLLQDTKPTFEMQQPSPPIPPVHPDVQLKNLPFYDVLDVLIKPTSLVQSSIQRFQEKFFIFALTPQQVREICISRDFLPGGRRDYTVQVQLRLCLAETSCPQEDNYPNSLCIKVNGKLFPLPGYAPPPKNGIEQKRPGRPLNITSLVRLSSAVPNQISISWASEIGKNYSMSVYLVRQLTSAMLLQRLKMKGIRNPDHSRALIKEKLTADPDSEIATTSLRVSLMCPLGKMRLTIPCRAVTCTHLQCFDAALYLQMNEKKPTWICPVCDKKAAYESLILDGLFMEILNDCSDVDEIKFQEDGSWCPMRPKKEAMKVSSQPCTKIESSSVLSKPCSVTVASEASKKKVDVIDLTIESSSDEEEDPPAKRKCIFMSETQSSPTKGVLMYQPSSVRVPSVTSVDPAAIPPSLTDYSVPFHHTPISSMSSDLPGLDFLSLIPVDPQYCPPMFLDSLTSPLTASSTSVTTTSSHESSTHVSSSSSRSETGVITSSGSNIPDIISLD
inactive: Tubastatin A -0.092 | [1] 0.006 | defactinib -0.348 | [2] -0.002 | encorafenib 0.006 | [3] -0.041 | alisertib -0.021 | gefitinib -0.091 | crizotinib -0.045 | duvelisib 0.075 | tozasertib 0.048 | doramapimod -0.007
